Test results taken from PubChem BioAssay (Tox21).
Several values for one entry are separate records, joined by “and”; a condition that tells them apart may be missing. Equal entries are not always repeated. Results filed as inconclusive are left out. Some structures have more than one record in an assay (separate samples or runs), and their calls can disagree. Activity calls are given as the source filed them. Unless noted, calls come from the whole dose curve; as a rule, active = well fitted curve in the direction sought with a large enough effect in the repeat runs; inconclusive = weak or mixed curves; inactive = no such curve, though single readings can be large; an effect the other way counts as inactive or inconclusive.

Columns and labels:
[1] = qHTS assay to identify small molecule agonists of the sonic hedgehog signaling (Shh) pathway (AID 1259368; calls by dose curve; note: nearly all actives have a fitted effect of over 15% in size; note: potency is the fitted concentration of half-maximal effect)
How it was run: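 Cells of a mouse NIH/3T3 clone stably expressing luciferase under the Gli1 transcriptional response element are exposed to test chemicals for 24 hr at 37 C. Pathway activation is detected as a rise in luminescence.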

[2] = qHTS assay to identify small molecule antagonists of the sonic hedgehog signaling (Shh) pathway (AID 1259369; calls by dose curve; note: nearly all actives have a fitted effect of over 45% in size; note: potency is the fitted concentration of half-maximal effect)
How it was run: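 Cells are plated and held 4hr at 37 C, compounds (DMSO) are pinned in, conditioned medium is added to stimulate the pathway, and after 24hr luciferase reagent is added for 30min before luminescence is read.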

[3] = qHTS assay to identify small molecule agonists of the estrogen receptor beta (ER-beta) signaling pathway - cell viability counter screen (AID 1259380); note: nearly all actives have a fitted effect of over 30% in size; note: potency is the fitted concentration of half-maximal effect
How it was run: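 Cytotoxicity is measured in parallel with the reporter screen: after 16 hr compound exposure at 37C and a 2 hr LiveBLAzer step, CellTiter-Glo is added to the same ER-beta-UAS-bla HEK293T wells and luminescence read after 30 min.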

[4] = qHTS assay to identify small molecule antagonists of the estrogen receptor beta (ER-beta) signaling pathway - cell viability counter screen (AID 1259382); note: nearly all actives have a fitted effect of over 55% in size; note: potency is the fitted concentration of half-maximal effect
How it was run: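 Cytotoxicity counter screen multiplexed with the beta-lactamase antagonist assay: GripTite HEK293T ER-beta-bla cells were treated 16 hr with test chemicals in the presence of 1nM 17-beta-estradiol, and viability was measured by CellTiter-Glo.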

[5] = target: Estrogen receptor (Homo sapiens) (UniProt P03372); experiment: qHTS assay to identify small molecule agonists of the estrogen receptor alpha (ER-alpha) signaling pathway in the presence of an antagonist (AID 1259383; calls by dose curve; note: nearly all actives have a fitted effect of over 15% in size; note: potency is the fitted concentration of half-maximal effect; for activation: top concentration of the series differs between compounds)
How it was run: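 Agonist-mode confirmation in the presence of the ER antagonist ICI-182,780 at 10.0nM final. Breast-derived VM7Luc4E2 reporter cells were exposed to compounds for 22hr, and ERE-driven luciferase was quantified by luminescence.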

[6] = qHTS assay to identify small molecule agonists of the estrogen receptor alpha (ER-alpha) signaling pathway in the presence of an antagonist - cell viability counter screen (AID 1259386);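 note: cells exposed to compounds for 22 h at 37 °C before the viability read; nearly all actives have a fitted effect of over 30% in size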; note: potency is the fitted concentration of half-maximal effect
How it was run: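 Cytotoxicity was measured in parallel with the ERE-luciferase agonist screen, in the same wells. The cells were VM7Luc4E2, which endogenously express ER-alpha, and treatment was with compounds plus 10.0nM ICI-182,780 for 22hr.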

[7] = target: Progesterone receptor (Homo sapiens) (UniProt P06401); experiment: qHTS assay to identify small molecule agonists of the progesterone receptor (PR) signaling pathway (AID 1346784; calls by dose curve; note: nearly all actives have a fitted effect of over 30% in size)
How it was run: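 HEK 293T PR-UAS-bla reporter cells, 2% charcoal-stripped FBS; 6 hr settle at 37C/5% CO2, compound (DMSO) 16 hr, LiveBLAzer B/G FRET substrate 2 hr RT, fluorescence intensity read.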

[8] = qHTS assay to identify small molecule antagonists of the progesterone receptor (PR) signaling pathway - cell viability counter screen (AID 1346798); note: series mostly up to about 92 µM; nearly all actives have a fitted effect of over 50% in size
How it was run: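 Luminescence readout (CellTiter-Glo, 30 min, RT) of viability in PR-UAS-bla HEK293T cells exposed to compound and R5020 agonist for 16 hr at 37C, 5% CO2; run in the same wells as the beta-lactamase reporter read.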

[9] = qHTS assay to identify small molecule agonists of the progesterone receptor (PR) signaling pathway - cell viability counter screen (AID 1346799; calls by dose curve; note: nearly all actives have a fitted effect of over 45% in size)
How it was run: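 HEK293T PR-UAS-bla, 3,000 cells/well, 2% charcoal-stripped FBS; 6 h settle, compound 16 h at 37C/5% CO2; LiveBLAzer 2 h RT, then CellTiter-Glo 30 min RT, luminescence read.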

[10] = qHTS assay to identify small molecule antagonists of the TGF-beta/Smad signaling pathway - cell viability counter screen (AID 1346824); note: nearly all actives have a fitted effect of over 50% in size; note: potency is the fitted concentration of half-maximal effect
How it was run: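 SBE-bla HEK 293T cells, incubated overnight, then compound plus 0.25 ng/mL TGF-beta1 (stock added) for 5 hr at 37 C. Viability was read in the same wells by CellTiter-Glo luminescence after 30 min at room temperature.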

[11] = qHTS assay to identify small molecule agonists of the TGF-beta/Smad signaling pathway - cell viability counter screen (AID 1346829); note: nearly all actives have a fitted effect of over 45% in size; note: potency is the fitted concentration of half-maximal effect
How it was run: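 HEK 293T SBE-bla line, 5 hr compound exposure at 37 C, multiplexed CellTiter-Glo viability read by luminescence.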

[12] = qHTS assay to identify small molecule agonists of the TGF-beta/Smad signaling pathway (AID 1346859; active = well fitted activation curve with a large enough effect in the signal ratio in the repeat runs, not every such curve was filed as active; the % refers to the signal ratio; note: series mostly up to about 77 µM)
How it was run: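 Read-out: fluorescence at 460 and 530 nm (405 nm excitation) after a 2 hr room-temperature incubation with beta-lactamase FRET substrate. SBE-bla HEK 293T cells had been treated with test compounds for 5 hr at 37 C.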

[13] = target: Thyrotropin-releasing hormone receptor (Homo sapiens) (UniProt P34981); experiment: qHTS assay to identify small molecule antagonists of the thyrotropin-releasing hormone receptor (TRHR) signaling pathway (AID 1346877; active = well fitted inhibition curve with a large enough effect in the repeat runs, not every such curve was filed as active; note: series mostly up to about 51 µM)
How it was run: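 Antagonism is measured as suppression of the calcium response to 1 nM TRH in TRHR-HEK293 cells that have been dye-loaded for 2 h at 37 °C after overnight plating. Each compound is tested at 15 concentrations in triplicate.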

[14] = qHTS assay to identify small molecule agonists of the androgen receptor (AR) signaling pathway in the presence of an antagonist - cell viability counter screen (AID 1259379); note: nearly all actives have a fitted effect of over 25% in size; note: potency is the fitted concentration of half-maximal effect
How it was run: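 Cytotoxicity is assessed by CellTiter-Fluor in MDA-kb2 cells carrying an MMTV-driven luciferase reporter. Cells receive 3.0uM nilutamide plus compounds at 15 concentrations and incubate 16 hr at 37C without CO2 before fluorescence reading.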

[15] = qHTS assay to identify small molecule agonists or antagonists of the thyroid stimulating hormone receptor (TSHR) signaling pathway - wild type cell line counter screen (AID 1259384; calls by dose curve)
How it was run: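 Wild-type Hek293 cells, 800/well, 18 h at 37C, then compound with Ro20-1724 for 30 min RT. cAMP by HTRF (cAMP-d2/anti-cAMP cryptate), 1 h RT, fluorescence read. 15 concentrations, triplicates.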

[16] = target: Thyrotropin receptor (Homo sapiens) (UniProt P16473); experiment: qHTS assay to identify small molecule antagonists of the thyroid stimulating hormone receptor (TSHR) signaling pathway (AID 1259385; calls by dose curve; note: nearly all actives have a fitted effect of over 20% in size)
How it was run: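 TSHR-HEK293 cells (800/well) plated 18 h, then compounds with Ro20-1724 and TSH at 1.5 ng/mL final, 30 min at room temperature. cAMP quantified by HTRF (cAMP-d2/anti-cAMP-cryptate, 1 h); 15 concentrations in triplicate.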

[17] = target: Estrogen receptor beta (Homo sapiens) (UniProt Q92731); experiment: qHTS assay to identify small molecule antagonists of the estrogen receptor beta (ER-beta) signaling pathway (AID 1259378; active = well fitted inhibition curve with a large enough effect in the signal ratio in the repeat runs, not every such curve was filed as active; the % refers to the signal ratio; note: potency is the fitted concentration of half-maximal effect)
How it was run: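 ER-beta-UAS-bla HEK293T cells in 2% charcoal-stripped FBS medium treated with compound plus 1nM final 17-beta-estradiol for 16 hr at 37C. Beta-lactamase reporter read by FRET substrate fluorescence after 2 hours at room temperature.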

[18] = target: Progesterone receptor (Homo sapiens) (UniProt P06401); experiment: qHTS assay to identify small molecule antagonists of the progesterone receptor (PR) signaling pathway (AID 1346795; active = well fitted inhibition curve with a large enough effect in the signal ratio in the repeat runs, not every such curve was filed as active; the % refers to the signal ratio; note: potency is the fitted concentration of half-maximal effect)
How it was run: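 Beta-lactamase reporter, HEK293T PR-UAS-bla line; 2% charcoal-stripped FBS; 6 hr pre-incubation, 37C/5% CO2. Compound + R5020 1 nM final, 16 hr. LiveBLAzer B/G FRET substrate, 2 hr RT; fluorescence intensity read.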

Measured: Potency

Sequence of Estrogen receptor (Homo sapiens) (P03372 whole entry, looked up): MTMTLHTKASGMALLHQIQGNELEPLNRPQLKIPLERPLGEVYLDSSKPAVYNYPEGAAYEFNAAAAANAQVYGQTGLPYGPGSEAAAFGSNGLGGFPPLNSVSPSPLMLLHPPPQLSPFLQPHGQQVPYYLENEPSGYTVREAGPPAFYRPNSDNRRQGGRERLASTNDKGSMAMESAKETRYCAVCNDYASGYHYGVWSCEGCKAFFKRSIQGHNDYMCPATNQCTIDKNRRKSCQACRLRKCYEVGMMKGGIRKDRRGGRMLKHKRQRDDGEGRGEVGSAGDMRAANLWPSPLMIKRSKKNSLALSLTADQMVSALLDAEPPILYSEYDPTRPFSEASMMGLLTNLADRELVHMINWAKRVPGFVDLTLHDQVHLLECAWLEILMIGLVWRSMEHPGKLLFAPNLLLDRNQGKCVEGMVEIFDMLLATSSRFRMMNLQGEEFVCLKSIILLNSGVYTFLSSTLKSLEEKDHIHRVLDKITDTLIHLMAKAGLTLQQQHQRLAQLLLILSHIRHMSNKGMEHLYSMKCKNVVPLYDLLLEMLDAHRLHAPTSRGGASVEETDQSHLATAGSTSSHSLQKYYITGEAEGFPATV
Sequence of Thyrotropin receptor (Homo sapiens) (P16473 whole entry, looked up): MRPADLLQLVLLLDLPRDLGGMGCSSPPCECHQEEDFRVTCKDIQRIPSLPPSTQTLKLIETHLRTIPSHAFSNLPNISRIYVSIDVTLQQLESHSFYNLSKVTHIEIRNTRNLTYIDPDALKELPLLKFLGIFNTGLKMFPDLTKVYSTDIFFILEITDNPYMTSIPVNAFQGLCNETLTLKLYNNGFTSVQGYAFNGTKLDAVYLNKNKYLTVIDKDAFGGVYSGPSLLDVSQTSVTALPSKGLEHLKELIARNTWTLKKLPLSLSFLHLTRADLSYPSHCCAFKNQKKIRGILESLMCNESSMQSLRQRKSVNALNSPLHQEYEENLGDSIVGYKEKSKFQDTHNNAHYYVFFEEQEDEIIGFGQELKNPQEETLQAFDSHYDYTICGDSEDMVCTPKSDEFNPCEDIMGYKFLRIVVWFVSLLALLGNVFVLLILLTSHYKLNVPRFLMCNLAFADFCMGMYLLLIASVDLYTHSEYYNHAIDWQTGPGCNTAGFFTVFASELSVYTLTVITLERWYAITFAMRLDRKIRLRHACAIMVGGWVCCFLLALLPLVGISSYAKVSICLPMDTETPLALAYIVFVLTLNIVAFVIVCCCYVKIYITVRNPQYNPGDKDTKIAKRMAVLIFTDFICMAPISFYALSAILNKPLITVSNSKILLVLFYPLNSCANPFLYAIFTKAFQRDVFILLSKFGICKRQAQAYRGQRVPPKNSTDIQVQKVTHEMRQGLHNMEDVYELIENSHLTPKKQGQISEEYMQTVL
Sequence of Progesterone receptor (Homo sapiens) (P06401 whole entry, looked up): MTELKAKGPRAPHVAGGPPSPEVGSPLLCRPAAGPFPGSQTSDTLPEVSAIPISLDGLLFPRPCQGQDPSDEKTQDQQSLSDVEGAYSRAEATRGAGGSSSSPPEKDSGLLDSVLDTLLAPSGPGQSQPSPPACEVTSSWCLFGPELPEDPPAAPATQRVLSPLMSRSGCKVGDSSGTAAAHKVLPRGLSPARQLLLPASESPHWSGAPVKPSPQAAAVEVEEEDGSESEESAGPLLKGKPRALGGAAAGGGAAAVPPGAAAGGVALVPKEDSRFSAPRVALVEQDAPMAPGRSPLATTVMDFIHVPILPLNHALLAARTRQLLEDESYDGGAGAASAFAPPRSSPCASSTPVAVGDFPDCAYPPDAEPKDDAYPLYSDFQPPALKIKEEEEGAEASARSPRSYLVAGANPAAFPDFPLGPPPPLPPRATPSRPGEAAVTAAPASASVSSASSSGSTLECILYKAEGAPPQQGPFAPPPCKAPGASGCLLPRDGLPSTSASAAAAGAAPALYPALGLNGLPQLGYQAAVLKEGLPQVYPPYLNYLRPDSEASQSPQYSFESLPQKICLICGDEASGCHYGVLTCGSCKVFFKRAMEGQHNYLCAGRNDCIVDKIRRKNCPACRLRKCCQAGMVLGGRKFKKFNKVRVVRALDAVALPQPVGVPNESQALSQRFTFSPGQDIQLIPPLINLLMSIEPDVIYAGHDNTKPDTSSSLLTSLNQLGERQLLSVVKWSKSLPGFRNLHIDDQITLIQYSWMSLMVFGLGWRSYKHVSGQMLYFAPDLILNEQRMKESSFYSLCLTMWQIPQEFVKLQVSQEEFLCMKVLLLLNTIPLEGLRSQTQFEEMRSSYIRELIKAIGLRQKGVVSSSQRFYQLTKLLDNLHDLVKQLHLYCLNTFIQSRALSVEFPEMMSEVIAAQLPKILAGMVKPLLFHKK
Sequence of Thyrotropin-releasing hormone receptor (Homo sapiens) (P34981 whole entry, looked up): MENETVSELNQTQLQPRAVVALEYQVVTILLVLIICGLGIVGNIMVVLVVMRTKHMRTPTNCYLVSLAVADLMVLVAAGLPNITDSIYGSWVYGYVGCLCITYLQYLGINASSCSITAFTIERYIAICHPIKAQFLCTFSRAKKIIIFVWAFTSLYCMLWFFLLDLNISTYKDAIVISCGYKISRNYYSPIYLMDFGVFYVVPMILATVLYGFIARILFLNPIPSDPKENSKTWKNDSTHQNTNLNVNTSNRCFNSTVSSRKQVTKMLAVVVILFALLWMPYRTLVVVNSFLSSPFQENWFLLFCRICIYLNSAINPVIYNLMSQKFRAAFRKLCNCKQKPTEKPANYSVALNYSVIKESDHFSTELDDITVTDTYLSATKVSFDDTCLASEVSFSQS
Sequence of Estrogen receptor beta (Homo sapiens) (Q92731 whole entry, looked up): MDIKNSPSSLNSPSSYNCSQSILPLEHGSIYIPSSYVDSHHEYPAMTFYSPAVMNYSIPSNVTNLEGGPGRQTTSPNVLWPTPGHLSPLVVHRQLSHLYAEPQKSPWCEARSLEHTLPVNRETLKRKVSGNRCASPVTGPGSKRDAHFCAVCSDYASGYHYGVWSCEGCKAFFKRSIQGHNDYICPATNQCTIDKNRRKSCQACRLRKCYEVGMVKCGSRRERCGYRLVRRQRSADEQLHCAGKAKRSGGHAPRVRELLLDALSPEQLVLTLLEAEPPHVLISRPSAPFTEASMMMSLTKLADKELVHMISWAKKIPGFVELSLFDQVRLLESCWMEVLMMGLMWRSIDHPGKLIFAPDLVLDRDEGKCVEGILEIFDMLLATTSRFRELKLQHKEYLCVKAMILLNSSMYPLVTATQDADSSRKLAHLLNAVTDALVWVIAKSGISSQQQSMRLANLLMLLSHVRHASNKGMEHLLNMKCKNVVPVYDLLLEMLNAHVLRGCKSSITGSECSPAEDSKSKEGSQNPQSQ

COC(=O)Nc1nc2ccc(S(=O)c3ccccc3)cc2[nH]1 (centres undefined)
active: [2] 2.37 µM
not listed: [14] | [15] | [16] | [17] | [18]
inactive: all other assays above

CCCc1c(OCCCCc2nn[nH]n2)ccc(C(C)=O)c1O
active: [3] 68.6 µM
not listed: [8] | [12] | [17] | [18]
inactive: all other assays above

C#C[C@]1(O)CC[C@H]2[C@@H]3CCC4=Cc5oncc5C[C@]4(C)[C@H]3CC[C@@]21C
active: [2] 2.17 µM and 11.9 µM | [17] 15.4 µM | [3] 61.1 µM and 29.8 µM | [4] 48.6 µM and 26.6 µM | [18] 0.0611 µM
not listed: [7] | [8] | [9]
inactive: all other assays above

c1cc(N(CC2CO2)CC2CO2)ccc1OCC1CO1 (centres undefined)
active: [2] 3.44 µM and 9.69 µM | [6] 54.5 µM | [18] 48.6 µM
not listed: [8] | [14] | [17]
inactive: all other assays above

CC(C)=CCC/C(C)=C\CO
not listed: [5] | [7] | [9] | [13] | [17]
inactive: all other assays above

Nc1ccccc1N
inactive and 30.6 µM (active): [2]
active: [1] 788 nM and 13.7 µM | [6] 49.7 µM
inactive and 27.3 µM (active): [5]
not listed: [16] | [18]
inactive: all other assays above

CC(=O)Oc1ccccc1C(=O)Nc1ncc([N+](=O)[O-])s1
inactive: [1] | [5] | [15] | [16] | [7] | [13]
active: [2] 9.88 µM and 18.8 µM | [14] 22.1 µM and 13.3 µM | [3] 12.4 µM and 7.5 µM | [4] 22.1 µM | [6] 24.8 µM and 23.7 µM | [10] 14.1 µM and 8.49 µM | [11] 11.2 µM

CC(C)OC=O
32.6 µM (active) and inactive: [2]
not listed: [12] | [17] | [18]
inactive: all other assays above
